In PubChem BioAssay AID1578 (Sanford-Burnham Center for Chemical Genomics, 2009):
Out of some 290,000 compounds screened, about 3,000 (1%) were called active. Rule as the data show it: active = inhibition mostly above about 36% (no sharp cut-off); inactive = mostly below about 34%. The entries come from a sample that favours actives as a whole.

assay: NOD1 signaling inhibitors, primary screen, cell-based, luminescence, uHTS (AID 1578); conditions: NOD1-driven NF-kB luciferase reporter cells, at 4 µM, active compounds read high;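 also: HEK-293T reporter cells stimulated with the NOD1 agonist gamma-tri-DAP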

inhibition, inactive:
Cc1cc(C)cc(Oc2ccc(N)cc2)c1 -28.1%
O=C(O)c1cccnc1SCC(=O)C12CC3CC(CC(C3)C1)C2 -9.5%
Oc1c(Br)cc(C=Nc2ccc3nc(-c4ccccc4)[nH]c3c2)c(O)c1Br 33.9%
CC(=O)c1c(C)[nH]c(C(=O)Nc2ccccc2Cl)c1C -16.6%
CCc1ccc(NC(=S)N2CCN(S(=O)(=O)c3ccccc3)CC2)cc1 -13.5%
O=C1/C(=C/c2ccc(O)cc2)COc2ccccc21 -6.1%
COc1ccc(N2CCN(C(=O)C3CCN(S(=O)(=O)c4c(C)noc4/C=C/N(C)C)CC3)CC2)cc1 -9.1%
COc1cccc(/C=C/c2ccc3cccc(O)c3n2)c1 7.9%
CCn1ncc([N+](=O)[O-])c1C(=O)n1nc(C)cc1C -22.7%
O=C(Nc1cccc(F)c1)N1CCC(n2c(=O)[nH]c3ccccc32)CC1 -2.7%
CC(=O)Nc1ccc(S(=O)(=O)N2CCC(C(=O)NCCC(=O)Nc3ccccc3)CC2)cc1 -17.6%
CN(C)Cc1ccc(CNC(=O)COc2ccc3ccccc3c2)cc1 -35.8%
COc1cc(/C=C(\C#N)c2nc3ccccc3[nH]2)cc(OC)c1O 6.4%
N#CCCn1cc(/C=C/C(=O)O)c(-c2ccc(F)cc2)n1 -31.6%
Cc1ccc(CCNC(=O)CN(C)S(=O)(=O)c2ccc3c(c2)n(C)c(=O)c(=O)n3C)cc1 -2.1%
CCOC(=O)c1ccc(-n2c(C)ccc2C)cc1 -10.6%
CC(=O)C1=C(O)C(=O)N(Cc2ccccc2)C1c1ccco1 (stereo not drawn) -9.8%
Cc1n(Cc2ccccc2)c2ccccc2[n+]1Cc1ccccc1 19.4%
COCc1cc(C2C(C(=O)c3ccco3)=C(O)C(=O)N2CCOCCO)ccc1O (stereo not drawn) -32.2%
COc1cccc(/C=C2\SC(=S)N(CCCC(=O)Nc3cc(C)on3)C2=O)c1 -22.5%
Cc1ccc(OCC(=O)NCCN2CCOCC2)cc1C -3.4%
CC1=NN(c2nc(-c3ccc(Cl)cc3)cs2)C(=O)C1 46.6%
COC(=O)c1cn(NC(=O)c2ccccc2[N+](=O)[O-])c(=O)c2ccccc12 -27.3%
Cc1nn(Cc2ccc(F)cc2)c2sc(C(=O)Nc3ccc(N4CCOCC4)cc3N3CCOCC3)cc12 -10.3%
CN(C(=S)NC(=O)Cc1ccccc1)c1ccccc1 -27.4%
COC(=O)c1ccc2nc(C)c(C)nc2c1 -2.5%
COC(=O)c1cnn(-c2ccc(Cl)cc2)c1/C=N/NC(N)=S 5.8%
O=c1[nH]nc(SCCS(=O)(=O)c2ccc(F)cc2)n1-c1ccccc1 -11.2%
CC12C(=O)N(Cc3ccco3)C(=O)C1C1c3ccccc3C2c2ccccc21 (stereo not drawn) 28.8%
CC1CCN(C(=O)C(C)Sc2nc(-c3ccccc3)cc(C(F)(F)F)n2)CC1 (stereo not drawn) 15.1%
COc1ccc(-c2onc(C)c2C)cc1S(=O)(=O)NCCc1ccco1 2.5%
N#Cc1c(C(F)(F)F)cc(-c2ccc(F)cc2)[nH]c1=O -17.2%
COc1cccc(C(=O)Nc2ccc(S(=O)(=O)Nc3nccc(C)n3)cc2)c1 -16.6%
O=C(CNCc1ccc(F)cc1)Nc1ccc(S(=O)(=O)N2CCOCC2)cc1 -26.8%
CN(C)C=NC(=O)c1cc(C(=O)c2ccc(Cl)cc2)c[nH]1 38.4%
Fc1cccc(Cl)c1CNC(c1ccccc1)c1ccccc1 9.2%
COc1ccc(N)cc1S(=O)(=O)Nc1ccccc1Cl 9.1%
CCCCNC(=S)N(C)/N=C/c1ccccc1F 12.5%
CN1CCN(Cc2nc3c(c(=O)n(C)c(=O)n3C)n2CCCc2ccccc2)CC1 16.4%
Cc1cc(C(=O)NC2CCCN(Cc3ccccc3F)C2)no1 (stereo not drawn) -19.1%
O=C(COC(=O)c1ccco1)NC1CCCC1 -23.8%
CC(C)(C)S(=O)(=O)/C(C#N)=N/Nc1ccc(C#N)cc1 -38.5%
COc1cccc(NC(=O)Cn2nc(Cc3cccnc3)c3ccccc3c2=O)c1 -18.3%
Oc1ccccc1C=Nc1ccccc1-c1nc2ccccc2[nH]1 -7.6%
CC(=O)N/N=C(\C)CCc1ccccc1 -4.4%
CN(C)CC(CCCCC(CN(C)C)C(=O)c1ccccc1)C(=O)c1ccccc1 (stereo not drawn) -4.1%
CCC(=O)c1ccc(OCC(=O)NC2(C#N)CCCCC2)cc1 -14.9%
COc1ccc(OCc2nnc(SCC(=O)NC3CCCCC3)o2)cc1 -22.6%
O=C(CCn1nnc2ccccc21)N1CCN(c2ccccc2)CC1 7.2%
CCOC(=O)c1c(C)[nH]c(C2=NNC(=Nc3ccc(OCC)cc3)SC2)c1C -31.6%
CC(=O)Nc1ccc(NC(=O)c2nc(S(=O)(=O)Cc3cccc(C)c3)ncc2Cl)cc1 8.3%
COC(=O)c1sc(NC(=O)CSc2nc3cccnc3n2C)nc1C -10.6%
CCCN(CC(=O)Nc1ccc(NC(C)=O)cc1)CC(=O)Nc1ccc(F)c(F)c1F -20.3%
COc1ccc(OCc2cc(C(=O)N3CCCCCCC3)no2)c(Cl)c1 -23.7%
Cc1cc(NS(=O)(=O)c2ccc(NC(=O)c3ccco3)cc2)no1 9.2%
O=C(Nc1ccc(N2CCOCC2)cc1)C1CC(=O)N(c2ccccc2)C1 (stereo not drawn) -35.3%
CC(C)(C)c1nc(CN2CCCCC2)cc(CN2CCCCC2)c1O -2.5%
COc1ccc(CCC(=O)N(c2nnc(-c3cccnc3)s2)C(C)C)cc1 -14.2%
Fc1ccc(CSc2ncnc3nc[nH]c23)cc1 -14.8%
COc1ccc(NC(=O)Cc2c(F)c(F)c(F)c(F)c2F)cc1OC 2.8%
CCN(CC(=O)NCc1ccc(F)cc1)CC(=O)NC1CCCC1 -35.5%
CN(Cc1ccccc1)c1ncnc2ccc(Br)cc12 10.2%
C#Cc1ccc([C@@H]2C=C(C(=O)N3CCN(Cc4ccc5c(c4)OCO5)CC3)O[C@H](OCCCCO)C2)cc1 -5.3%
COc1ccc(OC)c2c1C(=O)c1ccccc1C2=O -6.7%
C/C(=N\O)c1ncc(C(F)(F)F)cc1Cl -23.5%
Cc1c(OCC(=O)NCCCn2ccnc2)ccc2c3c(c(=O)oc12)CCC3 -17.1%
CS(=O)(=O)N(CC(=O)NCC1CCCO1)c1cc(Cl)ccc1Cl (stereo not drawn) 2.4%
CC(C)C(NS(=O)(=O)c1ccccc1)C(=O)OCc1cc([N+](=O)[O-])cc2c1OCOC2 (stereo not drawn) -12.4%
Cc1ccccc1NC(=O)c1ccc(-c2ccc(Cl)cc2Cl)o1 -41.4%
CN(C(=O)CC1C(=O)NCCN1Cc1cccc(F)c1F)C1CCOCC1 (stereo not drawn) -24.4%
Cc1ccc(C(=O)c2coc3cc([N+](=O)[O-])c(O)c([N+](=O)[O-])c23)cc1 21.2%
COC(=O)c1oc2ccccc2c1-n1cccc1 -6%
Cn1ccnc1SCC(=O)c1ccc([N+](=O)[O-])cc1 -21.2%
CCN1C(=O)N(CC)C2C1N(C(C)=O)C(=O)N2C(C)=O (stereo not drawn) -26.2%
Cc1ccc(C(=O)NC(=S)NNS(=O)(=O)c2ccc(C)cc2)cc1 -34.4%

inhibition, active:
COc1ccc(/C=N/NC(=O)C2C3CCCCC32C)cc1OC (stereo not drawn) 47.1%
COc1ccccc1C(=O)NC(=S)/C=C1/N(C)c2ccccc2C1(C)C 90.4%
O=C(Nc1ccc(Cl)cc1)c1cc2c(cc1O)[nH]c1ccccc12 43.7%
Cc1cc(C(=O)CSc2nc(N)cc(=O)[nH]2)c(C)n1-c1ccc(OC(F)F)cc1 45.3%
CC(C)OC(=O)CSc1nc2c(cc1C#N)CCCCC2 111%
COCCn1c(=NC(=O)/C=C/c2ccccc2Cl)sc2cc(NC(C)=O)ccc21 85%
c1ccc(C2=NN(c3ccccc3)C(c3ccco3)C2)cc1 (stereo not drawn) 54.1%
COc1ccc(CCNC(=O)c2ccc(-c3ccc([N+](=O)[O-])cc3Cl)o2)cc1OC 95.8%
CC(C)(C)c1ccc(N/N=C(\C#N)S(=O)(=O)C(C)(C)C)cc1 41%
Cc1ccc(C)c(OC(=O)c2ccncc2)c1 54.5%
CCOC(=O)C(C)n1nc(-c2ccccc2)c2ccccc2c1=O (stereo not drawn) 36.3%
CCN(CC)S(=O)(=O)c1cc([N+](=O)[O-])ccc1NNC(=O)Nc1ccc(Cl)c(Cl)c1 83.8%
COC(=O)c1sc(N2CCN(c3ccc(Cl)cc3)CC2)nc1N 66.9%
Cc1ccc(/C=C2/SC(=S)N(CCCC(=O)Nc3cc([N+](=O)[O-])ccc3O)C2=O)cc1 71.1%
O=c1cc(NS(=O)(=O)c2ccccc2)nc(SCc2c(Cl)cccc2Cl)[nH]1 102%
Cn1cc(CNCc2ccc(OC(F)(F)F)cc2)c(-c2ccc3c(c2)OCCO3)n1 75.4%
Oc1c(Cl)cc(Cl)c(Cl)c1Cc1c(O)c(Cl)cc(Cl)c1Cl 85.9%
Brc1ccc(N/N=C(/N=Nc2nn[nH]n2)c2ccccc2)cc1 63.8%
